The record followed here is PubChem BioAssay (NCATS).

A short description of assay [1]: P-glycoprotein substrates identified in KB-3-1 adenocarcinoma cell line, qHTS therapeutic library screen (AID 1346986). Also: nearly all actives have a fitted effect of over 60% in size. The gist of the method:
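72 h cell-killing screen, 500 cells/well, CellTiter-Glo luminescence. Paired lines KB-3-1/KB-8-5-11; P-gp dependence checked by tariquidar co-treatment and HEK-293 MDR-19 versus empty-vector cells.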

Assay [2] can be described thus: P-glycoprotein substrates identified in KB-8-5-11 adenocarcinoma cell line, qHTS therapeutic library screen (AID 1346987). Also: nearly all actives have a fitted effect of over 65% in size. Also: potency is read from the fitted curve at half-maximal effect. Summed up: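 Compounds are pinned in dose-response onto KB-8-5-11 cells (500 cells/well, colchicine-free medium) and left 72 h at 37 degree C. CellTiter-Glo luminescence then yields AC50 values.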
Assay [3] relates to Zika virus NS2B-NS3 protease (unlinked complex). As to the kind of experiment: Primary screen GU Rhodamine qHTS for Zika virus inhibitors: Unlinked NS2B-NS3 protease assay (AID 1347159). Also: % is scaled to controls: 0 for no effect and ±100 for the full control effect; nearly all actives have a fitted effect of over 60% in size. The gist of the method: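 Buffer 10 mM Tris-HCl pH 8.0, 0.01% Tween 20. Unlinked protease 25 nM; compound preincubation 15 min, RT, protected from light. Substrate Rhod110, 1.5 microM; ~15% conversion in 15 min.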

The nature of assay [4]: Primary qHTS for inhibitors of nuclear receptor binding SET domain protein 2 (NSD2) in an RCH-ACV wild type WT cells (2C) (AID 1645877). Also: nearly all actives have a fitted effect of over 70% in size. Also: potency is read from the fitted curve at half-maximal effect.
Assay [5] in a line: Primary fluorescence-based thiol-reactive (MSTI) qHTS assay for identification of artifact compounds. (AID 1845221).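 Also: thiol-reactive compounds lower the probe fluorescence signal; nearly all actives have a fitted effect of over 65% in size.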 The gist of the method: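 A multi-concentration qHTS design tested compounds against 4 uM MSTI, pH 7.4 phosphate-buffered saline. Plates were protected from light for 1 h at room temperature before imaging fluorescence.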
Assay [6] can be described thus: Primary redox qHTS assay for identification of artifact compounds. (AID 1845223).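 Also: 0% = DMSO and 100% = reference compound.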 The gist of the method: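 Redox-cycling detection via DTT (250 uM final) oxidation coupled to Amplex Red (25 uM)/HRP (250 mU/mL) in HBSS. 15 min preincubation plus 30 min after DTT, room temperature. Ex/Em 525/598 nm; 4-parameter Hill fit against DMSO and 10 uM DA3003.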
The subject of assay [7] is KB-3-1. As to the kind of experiment: Cytotoxic Profiling of Annotated Libraries Using Quantitative High-Throughput Screening (AID 1296008). Also: nearly all actives have a fitted effect of over 60% in size. Also: potency is read from the fitted curve at half-maximal effect. As to max response: % is scaled to controls: 0 for no effect and ±100 for the full control effect. Particulars: Five cell lines viability, CellTiter-Glo ATP luminescence, 48-72 h; max response: stronger effect = lower value. Summed up:
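Compounds were pin-transferred onto cells and incubated 48 or 72 hr at 37 degree Celsius, 95% humidity. CellTiter-Glo was added, plates sat 10 min at room temperature, then ATP-coupled luminescence was imaged as the viability read-out.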

In assay [8] the test system is CAOV3. As to the kind of experiment: Primary qHTS to identify gynecologic anti-cancer compounds using libraries of approved drugs and bioactive compounds (AID 1345084). Also: nearly all actives have a fitted effect of over 55% in size. Also: potency is read from the fitted curve at half-maximal effect. Particulars: Gynecologic cancer cell panel viability, ATPlite luminescence, 48 h; series mostly up to 57.5 µM. Summed up:
(§1)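 ATP-based viability (ATPlite), 1,000 cells/well, 16 h pre-incubation, 48 h compound at 37 C, 5% CO2, 15 min RT before read.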

The test system of assay [9] is HeLa. The description is as above. The conditions noted are these: Gynecologic cancer cell panel viability, ATPlite luminescence, 48 h; series mostly up to 57.5 µM. Summed up: as §1
For assay [10], the system named is HACAT. As to the kind of experiment: qHTS assay to identify novel small-molecules to repurpose for Merkel cell carcinoma treatment (AID 1296009). Also: nearly all actives have a fitted effect of over 60% in size. Particulars: MCC and control cell lines, CellTiter-Glo viability, 72 h; at 44.8 µM (top of the series) unless noted. Summed up:
(§2)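 Viability readout: ATP luminescence (CellTiter-Glo) after 72 hr drug exposure at 37 degree celsius. Dose-response format was 8 points for NPC and 11 points for MIPE; data normalized to in-plate controls.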

Assay [11] has as its system SKOV3. As to the kind of experiment: Primary qHTS to identify gynecologic anti-cancer compounds using libraries of approved drugs and bioactive compounds (AID 1345084). Also: nearly all actives have a fitted effect of over 55% in size. Also: potency is read from the fitted curve at half-maximal effect. The conditions noted are these: Gynecologic cancer cell panel viability, ATPlite luminescence, 48 h; series mostly up to 57.5 µM. The gist of the method: as §1
Assay [12] addresses Cytochrome P450 2D6 (Homo sapiens) (UniProt P10635). As to the kind of experiment: Cytochrome P450 family 2 subfamily D member 6 (CYP2D6) small molecule antagonists: luciferase biochemical (cell-free) qHTS assay (AID 1645840; active = well fitted curve in the direction sought with a large enough effect in the repeat runs; an effect the other way counts as inactive or inconclusive; also: % is scaled to controls: 0 for no effect and ±100 for the full control effect; nearly all actives have a fitted effect of over 55% in size). The gist of the method:
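P450-Glo CYP2D6 system: proluciferin substrate converted by enzyme to luciferin, read by luminescence proportional to activity. Enzyme-substrate mix with compound 10 min at room temperature, then NADPH regeneration 1 h before detection reagent.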

Assay [13] addresses Cytochrome P450 2C9 (Homo sapiens) (UniProt P11712). As to the kind of experiment: Cytochrome P450 family 2 subfamily C member 9 (CYP2C9) small molecule antagonists: luciferase biochemical (cell-free) qHTS assay (AID 1645842; active = well fitted curve in the direction sought with a large enough effect in the repeat runs; an effect the other way counts as inactive or inconclusive; also: potency is read from the fitted curve at half-maximal effect; nearly all actives have a fitted effect of over 55% in size). Summed up:
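P450-Glo CYP2C9 system: proluciferin substrate with enzyme in mix containing 0.4% BSA, 10 min at room temperature, then NADPH regeneration solution added and incubated 1 h at 37C. Detection reagent stopped reaction; luminescence read after 20 min as RLU.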

Assay [14] concerns CRL-7250. As to the kind of experiment: qHTS assay to identify novel small-molecules to repurpose for Merkel cell carcinoma treatment (AID 1296009). Also: nearly all actives have a fitted effect of over 60% in size. The conditions noted are these: MCC and control cell lines, CellTiter-Glo viability, 72 h; series mostly up to 92 µM. The gist of the method: as §2
Assay [15] is described as follows: qHTS drug screen for cell cycle checkpoint inhibitors in PARPi-resistant BRCA-mutant ovarian cancer cell lines. (AID 1963452; calls by dose curve). The conditions noted are these: PEO1/OlaR viability, CellTiter-Glo luminescence, 96 h, stronger effect = lower value. The gist of the method: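 PEO1, PEO4 and PEO1/OlaR ovarian cancer cells, 600 per well, exposed 96 h at 37C to a dilution series. Viability read by CellTiter-Glo luminescence, normalized to DMSO and empty wells; activity summarized as Z-AUC.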

Inconclusive results are not listed. Activity calls are given as the source filed them. Unless noted, calls follow the shape of the dose curve; as a rule, active = well fitted curve in the direction sought with a large enough effect; inconclusive = small, poorly fitted or top-dose-only effect, or another doubt; inactive = no such curve, though single readings can be large; an effect the other way counts as inactive or inconclusive.

Chain of Cytochrome P450 2D6 (Homo sapiens) (P10635 whole entry, looked up): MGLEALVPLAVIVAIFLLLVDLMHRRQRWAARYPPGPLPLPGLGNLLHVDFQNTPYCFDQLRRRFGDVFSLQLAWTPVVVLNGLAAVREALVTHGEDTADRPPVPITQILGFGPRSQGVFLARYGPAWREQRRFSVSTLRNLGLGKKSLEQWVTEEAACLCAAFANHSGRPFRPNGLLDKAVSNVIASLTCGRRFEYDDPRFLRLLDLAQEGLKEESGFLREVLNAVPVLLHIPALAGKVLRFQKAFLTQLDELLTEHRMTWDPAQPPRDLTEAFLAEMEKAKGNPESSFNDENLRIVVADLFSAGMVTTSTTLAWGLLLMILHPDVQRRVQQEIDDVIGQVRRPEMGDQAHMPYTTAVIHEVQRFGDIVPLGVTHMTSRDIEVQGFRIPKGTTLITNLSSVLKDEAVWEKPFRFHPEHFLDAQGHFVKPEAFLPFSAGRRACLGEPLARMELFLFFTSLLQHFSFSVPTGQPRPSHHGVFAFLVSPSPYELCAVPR
Chain of Cytochrome P450 2C9 (Homo sapiens) (P11712 whole entry, looked up): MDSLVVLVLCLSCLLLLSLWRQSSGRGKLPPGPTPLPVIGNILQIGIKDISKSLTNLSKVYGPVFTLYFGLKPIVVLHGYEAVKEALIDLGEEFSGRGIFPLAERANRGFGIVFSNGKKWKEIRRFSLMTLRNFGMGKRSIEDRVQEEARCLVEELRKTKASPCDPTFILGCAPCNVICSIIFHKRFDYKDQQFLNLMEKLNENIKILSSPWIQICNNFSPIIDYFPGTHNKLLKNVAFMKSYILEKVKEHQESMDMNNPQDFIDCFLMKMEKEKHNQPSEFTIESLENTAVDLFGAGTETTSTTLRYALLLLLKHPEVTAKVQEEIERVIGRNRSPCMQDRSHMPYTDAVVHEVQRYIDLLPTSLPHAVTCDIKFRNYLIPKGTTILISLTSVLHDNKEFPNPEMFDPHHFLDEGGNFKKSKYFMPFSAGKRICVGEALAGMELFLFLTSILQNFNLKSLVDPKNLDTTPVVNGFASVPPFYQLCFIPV

Regarding `C[N@@+]1(CC2CC2)CC[C@]23c4c5ccc(O)c4O[C@H]2C(=O)CC[C@@]3(O)[C@H]1C5`, the Potency entry in assay [1], in assay [2], in assay [3], in assay [4], in assay [5] and in [6] was “inactive” throughout. Also, the Potency result in assay [8] and in assay [9] was “inactive” each time. The result in assay [7] was inactive.

Turning to `COC(=O)CC1CC2(C(=O)c3c(O)cccc3C2(O)C(=O)OC)C(C)O1` (stereo unspecified), the Potency entry in assay [2], in assay [3], in assay [4], in assay [6], in assay [8] and in assay [9] was “inactive” throughout. In addition, in assay [11], the Potency result was “inactive”. Moreover, the max response in assay [7] was 3.88% (inactive). The result in [10] was inactive.

For `CN1C(=O)CN=C(c2ccccc2Cl)c2cc(Cl)ccc21`, the Potency entry in assay [2], in assay [3], in [12], in assay [4], in assay [5] and in assay [6] was “inactive” each time. The Potency entry in [14], in assay [8], in assay [9] and in assay [11] was “inactive” throughout. Besides, the Potency in assay [13] was 21.3 µM (active). For the same compound, the max response in assay [7] is -0.99% (inactive).

Take `COc1ccc2c3c([nH]c2c1)C(C=C(C)C)N1C(=O)C2CCCN2C(=O)C1C3` (stereo unspecified): the Potency result in assay [1], in [2], in [3], in assay [6], in [8] and in assay [9] was “inactive” throughout. The outcome in [7] was inactive.

Take `C=CC(C)(C)c1[nH]c2c(CC=C(C)C)cc(CC=C(C)C)cc2c1C[C@@H]1NC(=O)[C@H](C)NC1=O`: the Potency entry in assay [1], in assay [2], in [3], in assay [4], in [6] and in [8] was “inactive” throughout. The Potency entry in assay [9] and in assay [11] was “inactive” each time. Moreover, the compound was classed as inactive in assay [7].

For the compound `CC1=CC2OC3[C@H](O)C[C@@](C)([C@]34CO4)[C@@]2(CO)[C@H](O)C1=O` (stereo partly specified), the Potency is 1.46 µM (active) in [2], 1.83 µM (active) in assay [4], 4.61 µM (active) in assay [7] and 25.1 µM (active) in assay [9]. In addition, the Potency result in assay [5] and in assay [6] was “inactive” each time.

Turning to `CN[C@@H]1C[C@H]2O[C@@](C)([C@@H]1OC)n1c3ccccc3c3c4c(c5c6ccccc6n2c5c31)C(=O)NC4`, the Potency in assay [4] is 0.059 µM (active); in assay [7], 0.13 µM (active); in assay [9] it was 0.282 µM (active); in [11] it was 316 nM (active). Besides, the Potency result in assay [5] and in [6] was “inactive” each time. Also, the Z-AUC is -2.43 (inactive) in [15], -2.26 in assay [15] (measured here: PEO1 parental Z-AUC) and -2.16 in [15] (measured here: PEO4 Z-AUC).
